# This is a sample that favours compounds with a hit; in the whole collection about 0.93% have one here.
# TRb SRC2 PPI: inhibitors of human thyroid hormone receptor beta-SRC2 interaction | P10828 | TRbeta-SRC2 peptide binding, fluorescence polarization; receptor liganded with 1 µM T3 | Potency, µM (top dose mostly 106 µM), for the others: at the top dose activity change, negative = inhibition, actives largely listed as inhibitors | 280,000 compounds, 0.065% hits | AID 1469; active means well fitted inhibition curve with a large enough effect; inconclusive means small, poorly fitted or top-dose-only effect, or effect the other way;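 further: potency means the concentration at half of the fitted maximal effect; plate controls were bound peptide for no effect and peptide without receptor for full effect; nearly all actives have a fitted effect of over 50% in size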
# Target sequence (P10828 whole entry, looked up): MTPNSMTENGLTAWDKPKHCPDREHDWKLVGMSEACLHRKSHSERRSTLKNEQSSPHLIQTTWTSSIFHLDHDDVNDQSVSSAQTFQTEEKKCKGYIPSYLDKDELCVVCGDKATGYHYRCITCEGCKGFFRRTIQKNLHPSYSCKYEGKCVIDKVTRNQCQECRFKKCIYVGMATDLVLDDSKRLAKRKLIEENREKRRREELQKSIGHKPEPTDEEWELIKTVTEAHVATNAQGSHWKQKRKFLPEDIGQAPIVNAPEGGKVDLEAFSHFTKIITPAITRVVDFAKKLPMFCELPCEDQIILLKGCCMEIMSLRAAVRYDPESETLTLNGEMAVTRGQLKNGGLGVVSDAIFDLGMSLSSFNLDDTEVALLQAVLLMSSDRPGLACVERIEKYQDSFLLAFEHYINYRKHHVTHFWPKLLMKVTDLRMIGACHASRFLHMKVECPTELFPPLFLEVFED
#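 Fluorescence polarization of 20 nM Texas Red SRC2 peptide (20-aa NR interaction domain) bound to 0.6 uM human TRb ligand-binding domain, with 1 uM T3, after 5 hr at ambient temperature; inhibition seen as decreased polarization.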
# TR SRC2 fluor cs: Texas Red fluorescence interference in TRb-SRC2 counter-screen; TRb/SRC2 Texas Red total fluorescence interference; Potency, µM (doses to about 106 µM), without a hit: top-dose fluorescence change, negative = quenching; 280,000 compounds, 0.29% hits; AID 1479; active means well fitted curve in either direction with a large enough effect; inconclusive means small, poorly fitted or top-dose-only effect; further: potency means the concentration at half of the fitted maximal effect
#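 Flags fluorescent or light-absorbing compounds by total fluorescence, S + 2P, at 555 nm excitation and 632 nm emission. Mixture: 20 nM Texas Red SRC2 peptide, 0.6 uM human TRb LBD, 1 uM T3, 5% DMSO; compound exposure 5 h at ambient temperature.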
# RGS12 GoLoco inh: inhibitors of human Gai1-RGS12 GoLoco interaction (red fluorophore); AID 880; P63096; 230,000 compounds, 0.44% hits; Potency, µM (highest dose often 61.6 µM), inactives show at the highest dose activity, negative = inhibition, hits mostly inhibitors; Gai1:RGS12 GoLoco peptide FP, rhodamine, 10 min; active means well fitted inhibition curve with a large enough effect, not every such curve was filed as active; inactive means no such curve, though single readings can be large or run the other way; further: potency means the concentration at half of the fitted maximal effect; nearly all actives have a fitted effect of over 30% in size
# Coupling enz: counter-screen for Giardia aldolase inhibitors: coupling enzyme system | coupling enzyme system counterscreen, AmpLite Red fluorescence | activity change, negative = inhibition, % at 58.2 µM, hits read low | 290,000 compounds, 0.67% hits; in the data active means activity change below about -30%
#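 Activity here indicates interference with the coupling reaction, not aldolase inhibition. Compounds at 57.5 uM final met coupling enzymes for 10 min at RT; substrate and AmpLite Red detection followed, with a 525/598 nm fluorescence read after 20 min.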
# * marks the source's active call; other numbers are inactive results; ? = inconclusive; . = no result given; [ ] = dose if it differs, or a comment. Unless noted, on the % scale 0 is the no-effect control and ±100 the full control effect.
SMILES,TRb SRC2 PPI,TR SRC2 fluor cs,RGS12 GoLoco inh,Coupling enz
O=C1/C(=C/Nc2ccc3c(c2)OCO3)CCc2ccccc21,-6.1%,-1.6%,19.4%,-40.0*
Cc1c(N)cc(N)cc1C(=O)O,-15.8%,11.8%,-10.6%,-34.7*
O=C(CNC(=O)C1COc2ccccc2O1)N/N=C\c1ccc(Br)cc1 (configuration not stated),.,.,.,-1.9
Cc1nn(CCCC(=O)NCc2cccc(Cl)c2)c(=O)c2c1sc1ccccc12,4.7%,0.1%,.,.
N#C/C(=C\c1cc(O)c(O)c(O)c1)C(N)=O,-8.8%,-8.0%,-29.5%,-48.8*
O=C1C=CC(=O)C2=C1C1c3ccccc3C2c2ccccc21,-2.8%,-0.6%,17.8µM*,-10.5
C=CCc1cccc(C=Nc2ccc(Br)cc2)c1O,-10.6%,-1.3%,2.0%,2.8
COc1cccc(CN2CCN(C3CSCCSC3)CC2CCO)c1 (configuration not stated),0.6%,-6.1%,13.1%,-32.3*
CCOC(=O)c1cccc(NC(=O)CC(c2ccc(F)cc2)N2Cc3ccccc3C2=O)c1 (configuration not stated),-3.8%,0.5%,.,.
COc1ccc(OC)c(Nc2nc(=O)c3cccnc3s2)c1,3.7%,-0.6%,25.1µM*,-7.3
COCCNC(=O)c1cnc2sc(N3CCCCC3)nn2c1=O,0.9%,-2.4%,.,.
Cc1ccc(Nc2nc(N/N=C/c3c[nH]c4ccccc34)nc(N3CCOCC3)n2)cc1,-4.4%,631µM*[quencher],104.1%,-2.3
O=[N+]([O-])c1cccc(NNS(=O)(=O)c2ccccc2F)c1,.,.,.,-30.3*
COc1cc(OC)c([N+](=O)[O-])cc1/C=N/NC(=O)c1ccncc1,?,-19.3%,-9.1%,-42.4*
C/C(=N\NC(=O)c1ccc(C)cc1C)c1ccc2c(c1)OCO2,2.1%,0.0%,4.4%,1.6
COc1ccc(/C=C(\C#N)C(N)=O)cc1OC,.,.,1.6%[14.2 µM],.
CCCCCCCC(=O)OC,5.9%[201 µM],-2.7%[201 µM],.,.
COc1cc(O)cc2cc3c(c(O)c12)C(=O)CC(C)(O)O3 (configuration not stated),7.2%,-8.8%,-0.3%,-42.8*
CC(=O)c1c(COC(=O)c2cccnc2)nc2ccccc2[n+]1[O-],3.1%,-0.1%,8.91µM*,-0.3
O=C(O)c1ccccc1-c1c2ccc(=O)cc-2oc2cc(O)ccc12,-23.1%,14.8%,0.398µM*,2.3
COC(=O)CSc1nc2sc3c(c2c(=O)n1-c1ccc(C)cc1)CC(C(C)C)OC3 (configuration not stated),-1.0%,-1.7%,.,.
O=C(O)CN(CC(=O)O)Cc1cc2c(-c3ccccc3C(=O)O)c3cc(CN(CC(=O)O)CC(=O)O)c(=O)cc-3oc2cc1O,6.31µM*,39.8µM*[fluorescent],-111.7%,-4.4
CN=CC1=C(O)c2ccccc2C1=O,-1.1%,-6.8%,1.3%,-0.2
COc1ccccc1N1CCN(C(=O)c2nn(-c3ccc(C)cc3)c(=O)n(C)c2=O)CC1,10.4%,-2.6%,.,.
O=c1c2cc3c(cc2n(Cc2ccccc2)c(=O)n1Cc1nc(-c2ccccc2)no1)OCO3,-4.6%,0.4%,.,.
SMILES,TRb SRC2 PPI,TR SRC2 fluor cs,RGS12 GoLoco inh,Coupling enz
CCOC(=O)[C@H](C)Oc1ccc(Oc2nc3ccc(Cl)cc3o2)cc1,4.6%[201 µM],-1.2%[201 µM],.,.
Cc1ccc[n+](/C(C(=S)NCc2ccco2)=C(/[O-])c2ccccc2Cl)c1,-7.9%,1.9%,5.9%,-32.4*
N#CC1=C(N)Oc2n[nH]c(-c3cccs3)c2C1c1ccco1 (configuration not stated),-19.2%,6.0%,236.7%,-31.0*
Cc1cc2nc(CSc3ccccc3)cc(=O)n2[nH]1,4.6%,-12.1%,32.6%,-30.9*
Cc1c(Br)cc(C(=O)O)c(C)c1C,-1.4%,0.4%,-5.0%,3.4
COc1ccccc1OCCCn1c(C2CC(=O)N(c3ccc(F)cc3)C2)nc2ccccc21 (configuration not stated),-5.9%,-1.4%,.,.
O=S(=O)(c1cccc(C(F)(F)F)c1)n1c(/C=C/c2ccccc2)nc2ccccc21,7.6%,-1.7%,.,.
CCOc1ccc(CNC(=O)C2CCCN(c3nn4cc(-c5ccc(OC)cc5)nc4s3)C2)cc1 (configuration not stated),-7.1%,?,.,.
O=C1c2cccc3c(N4CCCCC4)ccc(c23)C(=O)N1c1cccc(O)c1,-6.4%,2.8%,68.7%,2.9

# Assay outcomes deposited in PubChem by National Center for Advancing Translational Sciences (NCATS).
